Most compounds without a hit are left out; they make up all but 0.51% or so of the library.
FMDV antiviral – Primary qHTS Assay for Foot and Mouth Disease Virus Antivirals against NCGC Sytravon and CBC Compound Libraries: Firefly Luciferase Signal; Potency, µM (titrated, usually from 57.5 µM), for inactives: at the highest dose activity change, negative = inhibition, usual class: inhibitors; FMDV antiviral cell assay, firefly luciferase signal; AID 1745856, 2022; actives 0.23% (n = 120,000); further: nearly all actives have a fitted effect of over 60% in size
FMDV Renilla – Primary qHTS Assay for Foot and Mouth Disease Virus Antivirals against NCGC Sytravon and CBC Compound Libraries: Renilla Luciferase Signal; FMDV replicon cells, Renilla luciferase signal; Potency, µM (top dose mostly 57.5 µM), for inactives: at the highest dose activity change, negative = inhibition, actives largely listed as inhibitors; actives 0.32% (n = 120,000); AID 1745857, 2022; further: nearly all actives have a fitted effect of over 55% in size
Numbers without * were called inactive; ? = inconclusive; [ ] = remark or other dose. The call rests on the fitted dose curve. On the % scale 0 is the no-effect control and ±100 the full control effect; potency means the concentration at half of the fitted maximal effect.

SMILES	FMDV antiviral	FMDV Renilla
COc1cccc(CNC(=O)Cn2ncc3ccc(OC)c(OC)c3c2=O)c1	-2%	-18%
COC(=O)c1c(NC(=O)CSc2ccccn2)sc2c1CCCC2	8%	34%
COc1ccc(-c2nc(CN3CCCC3c3ccsc3)co2)cc1 (stereo not given)	24%	9%
CCNC(=O)NC(=O)C(C)Oc1ccc(C(=O)c2ccc(Cl)cc2)cc1 (stereo not given)	13µM*	?
COc1ccc(CCNC(=O)C(C)n2nc(C)c3c(C)n(-c4ccccc4)nc3c2=O)cc1OC (stereo not given)	23%	9%
N#Cc1ccc(C(=O)Nc2ccc3nc(CCc4ccccc4)[nH]c3c2)cc1	-7%	-10%
Nc1nccnc1C(=O)NCc1ccc(Oc2cccc(F)c2)nc1	?	8.9µM*
Fc1ccccc1-c1ccc(CNCC2CCNCC2)o1	-8%	-28%
Cc1ccccc1NC(=O)c1sc2nc3c(cc2c1N)CN(C(C)C)CC3	?	14µM*
c1ccc(Nc2c3c(nc4ccccc24)CCC3)cc1	-12%	-24%
COc1cc(CN2CCc3nc(N4CCN(c5ncccn5)CC4)ncc3C2)cc(OC)c1OC	?	7.1µM*
Cc1ccc2c(CN3CCN(C(=O)c4cccc(F)c4)CC3)cc(=O)oc2c1	17%	1%
CC(C)(CNC(=O)NCc1nc2ccccc2s1)N1CCOCC1	41%	-1%
CC(C)CNc1nc(-c2ccc(S(=O)(=O)N3CCCC3)cc2)cs1	?	22µM*
Cc1ccc(OCC(O)Cn2c(NCC(=O)O)nc3c2c(=O)n(C)c(=O)n3C)cc1 (stereo not given)	-6%	-16%
COc1cc(C2CC(=O)Nc3c2sc(C(=O)O)c3-c2ccc(F)cc2)cc(OC)c1OC (stereo not given)	-3%	0%
CCN(Cc1ccccc1)c1ccc(/C=N/NS(=O)(=O)c2cc(C)ccc2C)cc1	16%	399%
O=C(O)CNC(=O)CCn1ccc2ccc(F)cc21	13%	-5%
OC(COc1ccc(OCC(O)CN(Cc2ccccc2)Cc2ccccc2)cc1)CN(Cc1ccccc1)Cc1ccccc1 (stereo not given)	247%	16%
CCN(CC)C1c2cccc3cccc(c23)C1NS(=O)(=O)c1ccccc1 (stereo not given)	-7%	61%
COc1ccccc1CNC(=O)Cn1c(=O)ccc2cc(S(=O)(=O)N3CCC(C)CC3)ccc21	10%	56%
CCCCOc1ccc(C(=O)C(CCC(CNC(C)(C)C)C(=O)c2ccc(OCCCC)cc2)CNC(C)(C)C)cc1 (stereo not given)	?	28µM*
O=C(Nc1nc(C23CC4CC(CC(C4)C2)C3)cs1)c1ccncc1	14µM*	8.9µM*
CCCC(=O)Nc1nnc(SCc2cc(=O)c3ccc(C)cc3[nH]2)s1	2.5µM*	2µM*
COc1ccc(CNc2cc(-c3ccc(OC)cc3)nc3nncn23)cc1	-17%	-21%
SMILES	FMDV antiviral	FMDV Renilla
CCc1c(C)sc2c1CCN(Cc1ccccc1)C2c1ccccc1 (stereo not given)	?	13µM*
CN(C)c1ccc(CNC(=O)Cn2c(=O)oc3cc(S(=O)(=O)N4CCCCCC4)ccc32)cc1	?	20µM*
CCCCN(C)C(=O)Cn1cc(C#N)c2ccccc21	13%	-1%
COc1ccc(Nc2nc3ccccc3nc2NS(=O)(=O)c2cccc(Cl)c2)cc1	4%	54%
COc1ccc(NC(=O)CCCS(=O)(=O)c2nc(-c3ccc(OC)c(OC)c3)cc(C(F)(F)F)n2)cc1OC	28µM*	-7%
CC1=CC(=O)C(C(=O)/C=C/c2ccc(C)s2)C(=O)O1 (stereo not given)	128%	-10%
COc1cc(CNC(=O)c2ccc3nc(CCc4ccccc4)oc3c2)cc(OC)c1OC	-24%	15%
CCN(Cc1nc(-c2ccc(Cl)cc2)no1)C(=O)Nc1cccc2ccccc12	9%	-11%
O=C(CCCCc1nc2ccccc2s1)NC1CCCCCC1	-1%	-3%[1.06 µM]
CC(C)(C)c1nnc2sc(-c3ccc4c(c3)OCO4)nn12	108%	11%
Brc1ccc(OCc2ccccc2)c(CNCC2CCNCC2)c1	-25%	-26%
CC(C)N(Cc1ccccc1)C(=O)c1cc2ccc3cccnc3c2[nH]1	25µM*	8.9µM*
Cc1cc(C)n2nc(SC(C)C(=O)Nc3c(Cl)cc(Cl)cc3Cl)nc2n1 (stereo not given)	1%	-1%
Cc1ccc(C)c(N2CCN(C(=O)C3CCN(c4nnc(-n5c(C)ccc5C)s4)CC3)CC2)c1	?	11µM*
COc1ccc(Nc2cc(C)nc(Nc3ccc(NC(=O)CCc4ccccc4)cc3)n2)cc1	13µM*	?
CCN(c1ccc2sc(C(=O)NCCC(C)C)cc2c1)S(C)(=O)=O	?	25µM*
Cn1c(=O)c2c(-c3ccccc3Cl)n(-c3cccc(O)c3)cc2n(C)c1=O	32%	0%
CC(=O)c1cn(CCOc2ccccc2F)c2ccccc12	?	8.9µM*
Cn1c(=O)c2c(ncn2CC(=O)OCc2cccc3ccccc23)n(C)c1=O	9%	-3%
CCN(CC)C(=S)SC(C(=O)c1ccccc1)c1ccccc1 (stereo not given)	9%	12%
CCCn1c(CN(C)Cc2ccccc2)nc2c1c(=O)n(C)c(=O)n2C	35µM*	?
COc1cccc2sc(N3CCN(C(=O)CCS(=O)(=O)c4ccc(F)cc4)CC3)nc12	35µM*	?
COc1cc(C=C2CCC/C(=C\c3ccc(O)c(OC)c3)C2=O)ccc1O	22µM*	?
Cc1ccc(-c2nc(CN3CCCC3c3cccs3)co2)c(C)c1 (stereo not given)	66%	22%
C=CCC1(CC=C)CCCN1	3%	10%
SMILES	FMDV antiviral	FMDV Renilla
O=C1CC(c2ccccc2O)Cc2nc(N3CCN(c4ccccc4F)CC3)ncc21 (stereo not given)	?	11µM*
CSCc1ccc(C(=O)Nc2cccc(F)c2)o1	103%	-24%
Cc1ccccc1CN1CCC(N2CCCCCC2)CC1	25µM*	?
CCOc1ccc(CCNc2ncnc3onc(C)c23)cc1OCC	3.2µM*	2.5µM*
CCOC(=O)C(O)(c1ccc(N(C)C(=O)Nc2ccc(Cl)c(Cl)c2)cc1)C(F)(F)F (stereo not given)	12%	-3%
Cc1c(C)c2ccc(OCC(=O)C(C)(C)C)c(C)c2oc1=O	117%	30%
O=C(/C=C/c1ccc(Cl)cc1)c1ccccc1O	52%	5%
Cn1nc(C(=O)NC2CCCc3ccccc32)c2ccccc2c1=O (stereo not given)	1%	38%
CCCn1c(=O)c2ccccc2n(CC(=O)N(CC)c2cccc(C)c2)c1=O	16%	-1%
N#Cc1nc(-c2ccco2)oc1N1CCN(C(=O)c2ccc(Cl)cc2Cl)CC1	-3%	-8%
Cn1c(=O)c2c(nc(Br)n2CC(=O)c2ccc(F)cc2)n(C)c1=O	9%	-8%
COc1ccc(C(=O)NCC(=O)OCC(=O)c2ccccc2)cc1	161%	3%
CCCCOc1ccc(C(=O)Nc2ccc3c(c2)N(C(C)=O)CCC3)cc1	1.3µM*	-12%
COc1ccc(NC(=O)C(C)Oc2cc(C)cc(C)c2)c2cccnc12 (stereo not given)	?	28µM*
CC(=O)N1CCCc2ccc(NC(=O)c3ccc(OC(C)C)cc3)cc21	?	-4%
Cc1csc2nc(-c3cccc(NC(=O)c4ccccc4F)c3)cn12	116%	20%
NC(Cc1ccccc1)c1nnc(SCc2ccccc2)o1 (stereo not given)	86%	34%

Assay outcomes as filed in PubChem.
